The record followed here is PubChem BioAssay AID435005 (Broad Institute, 2010).

In all, about 300,000 compounds went through this assay and about 2,400 (0.8%) were called active. Many of the other results were omitted from the sample, so actives are more common in it than they were. Values without a mark were called inactive.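 How the source made its calls: active means Every replicate reaches about 75%, or at least half do and their mean reaches it too (limit read from the data); inconclusive means At least half of replicates reach the limit but their mean does not; inactive means Under half of replicates reach the limit.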

This test can be described thus: inhibitors of cytokine-induced beta cell apoptosis, primary screen, luminescence (AID 435005).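 Further: 0% = cytokine-treated negative control wells and 100% = positive control rescue; higher means more ATP so stronger rescue from cytokine killing.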 As to conditions: INS-1E cytokine-induced death, ATP luminescence, 48 h; active compounds read high; concentration not given here.
In the case of `CCOc1cccc(=NC2CCCCC2)c2c(C)[nH]c(C)c12`, the protection from apoptosis was 115% (active).

Take `C[C@]12CCC3C(CC[C@H]4C[C@@H](O)CC[C@]34C)C1C[C@@H](O)[C@H]2O` (stereo not given in full): the protection from apoptosis is 0.154%. Consider `C[C@]12CC[C@H](O)CC1=C([N+](=O)[O-])CC1C2CC[C@@]2(C)C1CC[C@@H]2O` (stereo not given in full), for which the protection from apoptosis is -1.49%. For `CCC(=O)c1ccc(OCC(=O)N2CCN(CC(=O)Nc3ccc(C)cc3)CC2)cc1`, the protection from apoptosis was 4.28%.

For the molecule `O=C1C2(Cl)C3(Cl)C4(Cl)C(Cl)(Cl)C5(Cl)C3(Cl)C1(Cl)C5(Cl)C24Cl` (stereo not given), the protection from apoptosis is -14.2%. Regarding `COC(=O)C1=C(c2ccc(F)cc2OCc2ccccc2)C[C@@H]2CC[C@H]1N2C(=O)NCc1ccc(OC)c(OC)c1`, the protection from apoptosis is -1.83%. To `C[C@]12CCC3C(CC[C@H]4C[C@@H](O)CC[C@]34C)C1CC[C@@H]2O` (stereo not given in full) belongs 1.25%; to `Clc1cccc(Cl)c1Cl`, 5.51%; to `CCCCCCCCCCCCn1ccc(=N)cc1`, 117% (active). As to `COC(=O)C1=C(c2ccccc2OCc2ccccc2)C[C@@H]2CC[C@H]1N2C(=O)NCc1ccc(OC)cc1`, the protection from apoptosis is -9.52%.
